High-throughput results: PubChem, National Center for Advancing Translational Sciences (NCATS)
A selection: hits, their analogues and other compounds. The true share with any hit is near 11%.
FLuc inh-1 = blocks purified firefly luciferase enzyme activity. 2.5% of 76,000 active. purified P. pyralis luciferase, luminescence, biochemical. P08659. AID 1347043. Potency, µM (doses to about 115 µM), most hits filed as inhibitors; also: % is scaled to controls: 0 for no effect and ±100 for the full control effect; nearly all actives have a fitted effect of over 65% in size
Target sequence (P08659 whole entry, looked up): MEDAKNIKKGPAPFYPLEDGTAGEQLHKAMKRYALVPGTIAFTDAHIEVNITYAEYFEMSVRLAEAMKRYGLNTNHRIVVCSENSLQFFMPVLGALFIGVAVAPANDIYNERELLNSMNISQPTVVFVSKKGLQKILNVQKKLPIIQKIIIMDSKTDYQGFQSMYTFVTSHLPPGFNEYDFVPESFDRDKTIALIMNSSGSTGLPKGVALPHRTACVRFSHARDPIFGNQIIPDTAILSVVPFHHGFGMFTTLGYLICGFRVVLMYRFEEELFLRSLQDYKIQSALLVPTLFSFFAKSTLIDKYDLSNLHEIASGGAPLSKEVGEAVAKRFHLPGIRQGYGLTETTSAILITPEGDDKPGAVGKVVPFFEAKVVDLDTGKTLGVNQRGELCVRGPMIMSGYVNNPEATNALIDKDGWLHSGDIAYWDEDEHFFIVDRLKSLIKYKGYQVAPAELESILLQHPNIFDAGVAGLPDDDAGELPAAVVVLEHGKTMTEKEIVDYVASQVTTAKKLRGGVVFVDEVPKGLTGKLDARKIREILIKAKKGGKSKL
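Purified 10nM P. pyralis luciferase with 10uM D-luciferin and 10uM ATP in 50mM Tris acetate pH 7.5, 10mM Mg acetate, 0.01% Tween-20, 0.05% BSA. qHTS titration; luminescence read by CCD imager.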
HEK cytotox = HEK 293 cell cytotoxicity; Potency, µM (top dose mostly 115 µM), inactives show at the highest dose activity change, negative = cytotoxicity, hits mostly inhibitors; HEK 293 viability, ATP luminescence (CellTiter-Glo), 48-72 h; 6.6% of 94,000 active; AID 1345083; also: % is scaled to controls: 0 for no effect and ±100 for the full control effect; nearly all actives have a fitted effect of over 60% in size
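Read-out: CellTiter-Glo ATP luminescence. Cells: HEK 293, 250 cells/well. Exposure: 48 or 72 hr, 37 degree Celsius.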
hNpr1 antagonist = antagonists of human natriuretic peptide receptor Npr1; AID 1347048; Potency, µM (highest dose often 46.3 µM), inactives show at the highest dose activity change, negative = inhibition, most hits filed as inhibitors; HEK293 hNpr1 GloSensor cGMP, ANP-stimulated luminescence; 1.6% of 76,000 active; P16066; calls by dose curve; also: % is scaled to controls: 0 for no effect and ±100 for the full control effect; nearly all actives have a fitted effect of over 60% in size
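Compound pre-incubated 30 min at room temperature on GloSensor-loaded HEK293 cells stably carrying hNpr1 and the pGS-40F cGMP biosensor. Stimulation uses hNppA at 0.1 nM final; luminescence is taken at baseline and 20 min post-agonist.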
3T3 cytotox = kills NIH 3T3 cells; AID 1345082; Potency, µM (titrated, usually from 96.7 µM), for inactives: at the highest dose activity change, negative = cytotoxicity, most hits filed as inhibitors; 4.3% of 94,000 active; NIH 3T3 viability, CellTiter-Glo ATP luminescence, 48-72 h; also: % is scaled to controls: 0 for no effect and ±100 for the full control effect; nearly all actives have a fitted effect of over 55% in size
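First NIH 3T3 cells are plated at 400 cells/well; next compound is pinned in; then plates incubate 48 or 72 hr at 37 °C; finally CellTiter-Glo is added and luminescence read after 10 min.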
FLuc SDR -ATP = firefly luciferase binding stabilization, ATP absent; shares compounds with FLuc inh-1; Purified FLuc-C-HiBiT, Nano-Glo HiBiT luminescence, no ATP; Potency, µM (series often up to 32.7 µM), without a hit: top-dose activation (signal gain), usual class: activators; 7.8% of 1,300 active; AID 1963318; also: nearly all actives have a fitted effect of over 55% in size
FLuc SDR ATP = stabilizes firefly luciferase with ATP present; purified FLuc-C-HiBiT + ATP, HiBiT complementation luminescence; AID 1963319; 8.7% of 1,300 active; Potency, µM (series often up to 32.7 µM), for the others: at the top dose activation (gain of signal), hits mostly activators; shares compounds with FLuc inh-1;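 also: signal reports ligand binding via conformational change of the enzyme rather than luciferase catalysis; % of control where 0% means no effect; nearly all actives have a fitted effect of over 55% in size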
FLuc inh-2 = blocks firefly luciferase enzymatic activity; purified FLuc-C-HiBiT enzyme, luciferin luminescence; AID 1963320; 42% of 1,300 active; shares compounds with FLuc inh-1; Potency, µM (highest dose often 32.7 µM), for the others: at the highest dose activity change, negative = inhibition, actives largely listed as inhibitors; also: % is scaled to controls: 0 for no effect and ±100 for the full control effect; nearly all actives have a fitted effect of over 70% in size
Starred values were filed as active, the others as inactive; i = inactive; ? = inconclusive; . = not tested or not shown; [ ] = dose if it differs, or a comment. Unless noted, calls follow the shape of the dose curve; as a rule, active = well fitted curve in the direction sought with a large enough effect; inconclusive = small, poorly fitted or top-dose-only effect, or another doubt; inactive = no such curve, though single readings can be large; an effect the other way counts as inactive or inconclusive. Potency is read from the fitted curve at half-maximal effect.

SMILES	FLuc inh-1	HEK cytotox	hNpr1 antagonist	3T3 cytotox	FLuc SDR -ATP	FLuc SDR ATP	FLuc inh-2
COc1cc2ncnc(N3CC4CCC(C3)N4CC(F)(F)F)c2cc1OC	.	-7%	.	?	.	.	.
CC(=O)Nc1ccc(S(=O)(=O)N2Cc3ccccc3OC3(CCN(C(=O)NC(C)C)CC3)C2)cc1	.	-38%	.	-36%	.	.	.
CC(CNC(=O)C1CCN(C(=O)c2ncn3c2COC(c2ccccc2)C3)CC1)c1ccccc1 (centres undefined)	3.5µM*	-16%	-14%	-21%	11%	1.6µM*	2.5µM*
COc1ccc(NC(=O)Nc2ccc(C)n(CC(=O)O)c2=O)cc1	4µM*	12%	-4%	i	11µM*	?	9.9µM*
O=C(O)C1(c2ccccc2)CCN(S(=O)(=O)c2cccs2)CC1	.	-4%	.	?	.	.	.
O=C(O)c1ccc(-c2noc(-c3ccccc3Cl)n2)cc1	.	.	.	.	30%	1.6µM*	1.1µM*
CCn1cnnc1CC1CCN(C(=O)c2cc(-c3ccc(C)c(C)c3)nc3ccccc23)CC1	7.9µM*	?	-16%	40µM*	?	?	2.8µM*
COc1ccc(-c2cn3nc(N4CCCC(C(=O)NCc5ccccc5OC)C4)sc3n2)cc1 (centres undefined)	.	.	.	.	15%	13%	?
Cc1ccc(Cn2cc(-c3ccncc3)cc2C(=O)O)cc1	i	-27%	1%	?	14%	11%	-8%
COc1ccc(C2=NOC3(CCN([S+](=O)([O-])c4cccs4)C3)C2)cc1 (centres undefined)	5.6µM*	?	?	?	11%	15%	-10%
COc1ccc(NC(=O)Nc2ccc(C)n(CC(=O)NCC(C)C)c2=O)cc1	1.6µM*	-29%	-15%	-17%	7.9µM*	?	3.5µM*
Cn1cc(/C=C2\C(=O)Nc3cccnc32)c2ccccc21	.	.	.	.	17%	10%	?
CC(=O)c1cccc(Nc2nn(-c3ccc(OC(F)(F)F)cc3)nc2C(C)=O)c1	.	.	.	.	24%	14%	?
c1ccc(-c2cnc(Nc3ccc4c(c3)OCCO4)c3c2CCO3)cc1	2.8µM*	?	?	?	13%[49.3 µM]	11%[49.3 µM]	16µM*
Cc1sc2cc(C(=O)N3CCCC3)[nH]c2c1CN1CCCCC1	i	-4%	0%	4%	.	.	.
N#Cc1ccc(CN2CCC[C@H]2c2nc(-c3ccnc(N4CCOCC4)c3)no2)cc1	i	?	?	-26%[138 µM]	.	.	.
Cc1cccc([S+](=O)([O-])N2CCC3(CC2)OCCN(c2cccnc2)C3=O)c1	i	-11%[172 µM]	-1%[70.6 µM]	?	.	.	.
COC[C@@H]1CN(c2ncccn2)C[C@H]1C(=O)NCc1ccccn1	i	3%	-3%	-1%	.	.	.
COC(=O)CC1CCN(C(=O)C[C@H]2NC(=O)c3ccccc3NC2=O)CC1	i	7%	2%	i	.	.	.
CC(=O)N1CCN(C(=O)c2cc(-c3cccc(C(F)(F)F)c3)nc3c2cnn3C)CC1	.	-19%	.	?	.	.	.
Cc1cccc(NC(=O)c2cc(-c3ccc4c(c3)OCCO4)on2)c1	.	.	.	.	5µM*	?	0.44µM*
O=C(Nc1cnc(-c2ccccc2)nc1)C1CCCC1	1µM*	?	10µM*	-22%	?	?	2.5µM*
COc1cccc(C(=O)Nc2ccc(O)c(-c3nc4ccccc4s3)c2)c1	.	.	.	.	13%	8%	-8%
COc1ccc2c(C)c(-c3nc(C4CCOC4)no3)oc2c1 (centres undefined)	13µM*	?	4%	?	14%	13%	-18%
O=C1c2cnc(-c3ccc(F)cc3F)nc2OCCN1CC1CC1	.	.	.	.	30%[49.3 µM]	?	?
SMILES	FLuc inh-1	HEK cytotox	hNpr1 antagonist	3T3 cytotox	FLuc SDR -ATP	FLuc SDR ATP	FLuc inh-2
CC(=O)Nc1cccc(-c2cc3c(cn2)CN(Cc2ccccc2)CCN3)c1	14µM*	?	2%[70.6 µM]	?	20%[49.3 µM]	17%[49.3 µM]	?
CC(C)c1cnc(N2CCC(COc3ccc4c(cnn4CCC(=O)O)c3)CC2)nc1	14µM*	?	1%[70.6 µM]	?	15%[49.3 µM]	9%[49.3 µM]	?
O=C(NC1CCCCCC1)C1CCN(C(=O)c2ncn3c2COC(c2ccccc2)C3)CC1 (centres undefined)	13µM*	11%	-2%	i	13%	?	7.9µM*
Cc1ccc2nc(C(=O)N[C@H]3COC[C@H]3Cc3cc(C)no3)cn2c1	i	-1%	-12%	-18%	.	.	.
O=C(Nc1cnc(-c2ccc(Cl)cc2)nc1)C1CCC1	0.28µM*	2%	5.6µM*	-1%	?	?	1.2µM*
Cc1ccc(Nc2ncnc3c2nc2n3CCCC2)c(Br)c1	.	.	.	.	?	?	5µM*
O=C(Nc1ccc2c(c1)C(=O)N1CCC[C@H]1C(=O)N2)c1cc(-c2ccc3c(c2)CCO3)n[nH]1	i	0%	-2%	0%	.	.	.
COc1ccc(C(=O)N2CCCC2c2nn(C)c(=O)n2Cc2ccccc2)cc1F (centres undefined)	.	i	.	3%	.	.	.
COc1ccc2ccc(OCc3nc(C(=O)NCc4cnc(C)cn4)co3)cc2c1	i	?	-22%	?	.	.	.
COc1ccc(C(=O)NC2CN(c3ccnc4ccnn34)C2)cc1	.	-5%	.	-34%	.	.	.
CSCC(=O)N[C@H]1CCN2C(=O)c3cc(-c4ccc(SC)cc4)ccc3NC(=O)[C@H]12	13µM*	-8%	5%	-17%	23%	15%	?
O=C(NCC1CC1)c1cccc(OC2CN(CC3CC=CCC3)C2)c1 (centres undefined)	i	?	12%	-15%	.	.	.
COc1cccc(Nc2ncc(-c3cccnc3)c3c2OCC3)c1	14µM*	100µM*	-29%[70.6 µM]	?	21%[49.3 µM]	14%[49.3 µM]	?
COCCCn1c(=O)c(C(=O)N2CCN(C(=O)C3CCCC3)CC2)nc2cccnc21	.	2%	.	-13%	.	.	.
COCCn1c(=O)c(C(=O)N2CCN(C(=O)C3CCCC3)CC2)nc2cccnc21	.	i	.	-8%	.	.	.
